Assay: JC-1 mitochondrial signal, unstimulated myeloma cells – cell-based, JC-1 fluorescence, RPMI8226, 24 h, 100 nL compound, profiling panel (AID 1169); note: test concentration not given here
Details: JC-1 mitochondrial potential fluorescence, higher = more signal

Row | SMILES | z-score
1 | COCCOC(=O)N1C(=O)[C@@]2(c3cc(C#Cc4ccc(OC)cc4)ccc31)[C@H](C(N)=O)[C@H]1C(=O)O[C@H](c3ccccc3)[C@H](c3ccccc3)N1[C@@H]2c1ccccc1OCCO | -0.994
2 | C=CCN1C(=O)[C@@]2(O[C@@H](CCO)[C@H]([Si](C)(C)c3ccc(OC)cc3)[C@H]2C)c2cc(NC(=O)c3ccc(OC)cc3)ccc21 | -1.02
3 | COC(=O)[C@@]1(Cc2ccc(F)cc2)[C@@H]2[C@@H](CC(=O)[C@H]2CC(=O)C(=O)N(C)C)CN1C(=O)c1ccccc1 | -0.00425
4 | O=C1C2C=CC(C(O)c3ccc(F)cc3)N(Nc3ccccc3F)C2C(=O)N1c1ccccc1 (stereo not given) | -0.143
5 | C=CCN(Cc1ccccc1)C(=O)C(c1cccs1)N(CCOCCO)C(=O)/C=C\C(=O)O (stereo not given) | 0.158
6 | C=C(CCCC)/C(=C/C[C@@H](OC(C)=O)c1ccccc1OCCO)c1cnc2ccccc2c1 | -0.691
7 | COc1cc2c(cc1OC)CN(C(=O)[C@@H]1[C@H]3C(=O)O[C@H](c4ccccc4)[C@H](c4ccccc4)N3[C@H](c3ccc(O)cc3)[C@@]13C(=O)Nc1ccc(C#CC4(O)CCCCCC4)cc13)CC2 | -0.767
8 | COCCOC(=O)N1C(=O)[C@@]2(c3cc(C#Cc4ccc(OC)cc4)ccc31)[C@H](c1ccc(O)cc1)N1[C@H](c3ccccc3)[C@H](c3ccccc3)OC(=O)[C@H]1[C@@H]2C(=O)NC[C@H](O)c1ccccc1 | -0.653
9 | COCCOC(=O)N1C(=O)[C@@]2(c3cc(C#CC4=CCCCC4)ccc31)[C@H](C(=O)Nc1nc3ccccc3s1)[C@H]1C(=O)O[C@H](c3ccccc3)[C@H](c3ccccc3)N1[C@@H]2c1ccccc1OCCO | -0.849
10 | CN(C)C(=O)[C@]1(Cc2ccccc2CN=[N+]=[N-])N=C(c2ccc(OCCCO)cc2)O[C@@H]1c1ccccc1CN=[N+]=[N-] | -1.13
11 | COc1ccc([C@H]2OC[C@@H]3CC4(CC=CC4)C(=O)N32)cc1 | -0.54
12 | CCCC[C@@H]1C[C@H]1[C@@H](NC(=O)c1ccco1)c1ccc(C(=O)OC)cc1 | -0.705
13 | O=C1C[C@]2(c3ccc([N+](=O)[O-])cc3)C(=O)N(CCN3CCOCC3)c3cc(CO)ccc3[C@H]2N1C1CCCCC1 | 0.0691
14 | O=C(O)[C@@]1(CCS(=O)(=O)c2ccccc2)COC(c2ccc(OCCCO)cc2)=N1 | 0.943
15 | COc1ccc(C(O)C2C=CC3C(=O)N(c4ccccc4)C(=O)C3N2Nc2ccccc2F)cc1OCc1ccccc1 (stereo not given) | -0.75
16 | CC(=O)NCCCC[C@@H]1NC(=O)[C@@H]2C[C@H](C(=O)NCCCCN(C)C)[C@H](c3cccc(OCCO)c3)N2C1=O | -0.569
17 | O=C1NC(=O)C2C1C=CC(C(O)C(c1ccccc1)c1ccccc1)N2Nc1ccc(Cl)cc1Cl (stereo not given) | -0.925
18 | COC(=O)C(CC#Cc1ccc2c(c1)[C@]1(C(=O)N2)[C@H](c2ccc(O)cc2)N2[C@H](c3ccccc3)[C@H](c3ccccc3)OC(=O)[C@H]2[C@@H]1C(=O)Nc1nc2ccccc2s1)C(=O)OC | -0.712
19 | C=CCOC(=O)[C@H]1[C@@H]2C(=O)O[C@@H](c3ccccc3)[C@@H](c3ccccc3)N2[C@@H](c2ccc(OCCOC(=O)[C@@H]3C[C@@H]4C(=O)N5CCC[C@H]5C(=O)N4[C@@H]3c3cccc(OCCO)c3)cc2)[C@]12C(=O)Nc1ccccc12 | -0.737
20 | COc1cc(CO)cc(I)c1O[C@H]1C=C(C(=O)NCCO)C[C@@H](N(CCN2CCOCC2)C(=O)C2CCOC2)[C@@H]1O (stereo not given in full) | 0.0404
21 | C=CCOC(=O)[C@@H]1[C@H]2C(=O)O[C@H](c3ccccc3)[C@H](c3ccccc3)N2[C@H](c2ccc(OCCOC(=O)[C@@H]3C[C@@H]4C(=O)N[C@@H](Cc5ccccc5)C(=O)N4[C@@H]3c3ccc(O)cc3)cc2)[C@@]12C(=O)Nc1ccc(I)cc12 | -0.451
22 | C=CCNC(=O)[C@H]1[C@@H]2C(=O)O[C@@H](c3ccccc3)[C@@H](c3ccccc3)N2[C@@H](c2ccccc2OCCO)[C@]12C(=O)Nc1ccc(C#CC3=CCCCC3)cc12 | -0.853
23 | Cc1ccc(S[C@]2(C(=O)NCCN3CCOCC3)CC(=O)N(Cc3ccccc3Cl)[C@@H]2c2ccc(CO)cc2)cc1 | -0.168
24 | COC(=O)[C@@]1(Cc2ccc(OC)cc2)[C@H]2c3cc(C(=O)N4CCCC4)n(Cc4ccccc4)c3C[C@H]2CN1C(=O)c1ccccc1 | -0.933
25 | CC(C)C(=C=CC[C@@H](O)c1ccccc1OCCO)CCO | 0.719

From PubChem BioAssay
